Test results reported in PubChem BioAssay (NCI).
This is part of a sample that, as a whole, favours compounds with a hit. Of some 83,000 tested, about 20% had one in any assay.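 Negative percent growth values reflect cell death: -40 means 40% of the cells present at the start died, and -100 means all died.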 Values without a mark were called inactive. The source made the active and inactive calls. The calls were made as follows: active = growth percent below 10; inactive = the rest.

Legend:
Experiment in all cases: NCI-60 one-dose screen, 48 h (100 = growth as untreated, 0 = no growth, -100 = all killed)
[1] = test system: NCI-H23 lung; details: 10 µM unless noted
[2] = test system: NCI-H226 lung; details: 10 µM unless noted
[3] = test system: NCI-H322M lung; details: 10 µM unless noted
[4] = test system: HOP-62 NSCLC; details: 10 µM unless noted
[5] = test system: NCI-H460 lung; details: 10 µM unless noted
[6] = test system: HOP-92 NSCLC; details: 10 µM unless noted
[7] = test system: NCI-H522 lung; details: 10 µM unless noted
[8] = test system: A549/ATCC NSCLC; details: 10 µM unless noted
[9] = test system: 786-0 renal; details: 10 µM unless noted
[10] = test system: COLO 205 colon; details: 10 µM unless noted
[11] = test system: DU-145 prostate; details: 10 µM unless noted
[12] = test system: K-562 leukemia; details: 10 µM unless noted
[13] = test system: MALME-3M melanoma; details: 10 µM unless noted
[14] = test system: MDA-MB-231 breast; details: 10 µM unless noted
[15] = test system: RXF 393 renal; details: 10 µM unless noted
[16] = test system: SF-268 CNS; details: 10 µM unless noted
[17] = test system: SF-295 CNS; details: 10 µM unless noted
[18] = test system: SF-539 CNS; details: 10 µM unless noted
[19] = test system: UACC-257 melanoma; details: 10 µM
[20] = test system: M14 melanoma; details: 10 µM unless noted

Structure (SMILES) | growth [1] | growth [2] | growth [3] | growth [4] | growth [5] | growth [6] | growth [7] | growth [8] | growth [9] | growth [10] | growth [11] | growth [12] | growth [13] | growth [14] | growth [15] | growth [16] | growth [17] | growth [18] | growth [19] | growth [20]
COc1ccc(S(=O)(=O)NCCNc2nccc(-c3c(-c4ccccc4)nc4sccn34)n2)cc1 | 37% | 13.2% | 45.9% | 64.4% | 23.6% | 48.9% | 41% | 18.4% | 32% | 1.41% (active) | 20.2% | 18.5% | 60.9% | 36.6% | 30.8% | 20.5% | 16.6% | 45.3% | 46% | 29.4%
COc1ccc(Cn2c(SC)nc(=O)n(Cc3ccc(Cl)cc3)c2=O)cc1 | 93.7% | 106% | 90.2% | 94.6% | 103% | 90% | 93.9% | 87.9% | 98.7% | 98.8% | 103% | 92.6% | 95.1% | 99.4% | 107% | 94.1% | 59.7% | 106% | 102% | 98.6%
CCCCCCCCCCCCNC(=S)N/N=C/c1ccc(Cl)c(Cl)c1 | 109% | 106% | 112% | 105% | 112% | 122% | 65.7% | 103% | 106% | 106% | 116% | 97.2% | 113% | 104% | 108% | 118% | 98.3% | 94.2% | 107% | 105%
CN1CCN(c2ccc3cc(-c4nc5ccccc5[nH]4)c(=O)oc3c2)CC1 | 74.5% | 89% | 105% | 98% | 92.7% | 58.9% | 94.9% | 90.3% | 105% | 92.4% | 112% | 43.7% | 90.4% | 80.2% | 108% | 105% | 104% | 93.5% | 83.3% | 88.8%
CCN(C(=O)c1cc2ncccc2[nH]1)[C@H]1CCC[C@@H](NCc2cccc(F)c2)C1 | 97.4% | 101% | 80.6% | 105% | 105% | 92.1% | 89.8% | 102% | 110% | 18.7% | 104% | 105% | 92% | 91.4% | 95.1% | 102% | 102% | 98.5% | 107% | 113%
COc1ccc(C2=CC(c3ccc(Oc4ccnc5cc(Cl)ccc45)c(OC)c3)c3c(nc(OC)[nH]c3=O)N2)cc1 (stereo not given) | 83.4% | 88.9% | 72.9% | 81.8% | 63.5% | 49.3% | 75.7% | 65.5% | 80.3% | 102% | 75.6% | 28% | 78.5% | 75.2% | 78% | 61.6% | 96.5% | 105% | 87.5% | 82.8%
O=S(=O)(c1ccccc1)n1ccc(-c2ccc3c(c2)CCO3)n1 | 78.4% | 64.6% | 91.4% | 98.8% | 87.3% | 41.8% | 61.7% | 78.8% | 90.3% | 96.9% | 95% | 56.1% | 94% | 82.9% | 82.9% | 92.7% | 83.3% | 86.7% | 79.9% | 101%
N#CC1=C(N)OC2=C(C(=O)CCC2)C1c1ccco1 (stereo not given) | 97.1% | 103% | 99.1% | 91.3% | 110% | 106% | 92.7% | 101% | 101% | 110% | 108% | 98.6% | 113% | 113% | 114% | 114% | 108% | 97.5% | 102% | 104%
CCCCCCCCCCCCCCCCC(Br)C(=O)O (stereo not given) | 110% | 95.5% | 115% | 92.4% | 108% | 120% | 80.4% | 103% | 111% | 119% | 116% | 86.1% | 98.3% | 115% | 105% | 112% | 93.8% | 86.4% | 110% | 101%
COc1ccc(C(=O)c2cc(OC)c(OC)c(OC)c2)cc1/C=C/C(=O)c1ccc(OC)c(OC)c1 | 32.2% | 55.6% | 54.7% | 58.6% | 18.4% | 39.4% | 3.99% (active) | 57.1% | 55.9% | 31.3% | -4.98% (active) | 12.3% | 56.6% | 26.1% | 29.3% | 17% | -46.2% (active) | -23.5% (active) | 49.1% | 36.2%
COc1ccc(OC)c(C(=O)c2oc3ccc(Br)cc3c2N)c1 | 24.7% | 55.9% | 20.9% | 33.6% | 8.36% (active) | 4.96% (active) | -2.14% (active) | 12.2% | 38% | -16.1% (active) | 16.3% | 8.24% (active) | 35.2% | 29.8% | -30.1% (active) | 47.3% | -35.1% (active) | -44.4% (active) | 49.9% | 27.3%
O=C1c2ccccc2C(=O)c2c1oc1oc3c(c(=O)c21)c(=O)n(-c1ccccc1)c1ccccc31 | 38.2% | 86.3% | 63.5% | 36.1% | 33.6% | 80% | 19.4% | 37.7% | 97.9% | 92.7% | 94.4% | 26.8% | 42% | 97.3% | -14.1% (active) | 34.3% | 18.4% | -5.45% (active) | 101% | 44.7%
Cn1c(-c2nonc2NC(=O)c2ccc(F)cc2)nc2ccccc21 | 108% | 96% | 102% | 120% | 101% | 104% | 95.2% | 98.1% | 98.6% | 117% | 107% | 9.03% (active) | 123% | 129% | 109% | 109% | 98.5% | 103% | 97.2% | 106%
COC1=CC(c2ccc[nH]2)=N/C1=C\c1[nH]c(C)c(C(=O)CCCCC(=O)NCc2ccccc2)c1C | 31.6% | 28.6% | 77% | 57.1% | 1.07% (active) | -55.5% (active) | -33.5% (active) | 1.81% (active) | 18.9% | 55.2% | 17% | 74.5% | 76.7% | -30.5% (active) | -72.3% (active) | 54.9% | 51.2% | 56.6% | 86.9% | 36.2%
